Experimental findings from ChEMBL document CHEMBL4296182, “CO-ADD screening of NIH NCI Diversity Set V” are described below.

One may read the Inhibition as the drop in the measured response relative to a control, in per cent.

In the first assay the test system is Staphylococcus aureus. Kind of assay: Antibacterial activity against Staphylococcus aureus MRSA ATCC 43300 (CO-ADD:GP_020); MIC in CAMBH media using NBS plates, by Resazurin F(560/590). It is filed as functional. To be noted: Concentration 20 uM, ASSAY_TEST Inhibition of Bacterial Growth, detection method Resazurin, Fluorescence (ex560/em590), MEDIA CAMHB, plate type 384well, CORNING #3640, time 18 hr. Background: Resazurin is reduced to fluorescent resorufin, in cell work by metabolically active cells.
Turning to `O=C(Nc1cccc(Cl)c1)Nn1cnnc1`, the Inhibition was 17.05%.
For `CN1CCC=C(C(=O)N2c3ccccc3Sc3ccc(Cl)cc32)C1.O=C(O)CCC(=O)O`, the Inhibition amounted to 8.59%.
Same read-out and setting: the value for `Nc1nc(O)c2nn(-c3ccccc3)nc2n1` was 7.59%.
Take `O=[N+]([O-])c1ccc(NN=C(c2ccccc2)c2ccccc2)nc1`: the Inhibition amounted to 5.39%.
Consider `CC1(c2ccc3ccccc3c2)CCC(=O)O1` (stereo unspecified), for which the Inhibition was 11.1%.
Take `CCCCNC(=O)Nc1ccccc1CC`: the Inhibition is reported as 14.67%.
On to `Nc1ccc(C(=O)C(=O)c2ccc(N)cc2)cc1`, for which the Inhibition was -28.54%.
Regarding `COC(=O)Cc1[nH]c(Cl)nc1C(N)=O`, the Inhibition is given as -16.49%.
For `CN(C)c1ccc(/C=C/C(=O)c2cc(Cl)ccc2O)cc1`, the Inhibition is 14.9%.
Same read-out and setting: the value for `N#CCc1cnc2ccccc2n1` was 13.21%; that for `Cn1c(=O)c2nc(CNc3ccc(C(=O)O)cc3)[nH]c2n(C)c1=O` was -13.67%; that for `COc1cccc(-c2nnc(N)o2)c1` was 11.58%.
As to `O=C(c1cccnc1)N1CCN(c2ccccc2Cl)CC1`, the Inhibition came to 7.8%.
On to `Cn1cnc([N+](=O)[O-])c1Sc1nc[nH]n1`, for which the Inhibition is reported as 12.64%.
In the case of `CC(=O)Nc1nc(C)c(CCC2OCCO2)c(O)n1`, the Inhibition came out at 4.85%.
Still for that read-out and setting: next, `NC(=O)c1nnsc1-c1ccc(-c2snnc2C(N)=O)cc1`: 15.72%; `C[C@]12CC[C@H](O)CC1=CC[C@@H]1[C@@H]2CC[C@]2(C)c3n[nH]cc3C[C@@H]12`: 17.35%.
Turning to `Cc1ccccc1NC(=O)C(=O)Nc1ccccc1C`, the Inhibition came out at 22.64%.
Take `COc1ccn(C2CCCCO2)c(=O)n1` (stereo unspecified): the Inhibition is reported as 1.35%.
Consider `Cn1c(=O)c2c(nc(N3CCOCC3)n2C)n(C)c1=O`, for which the Inhibition is recorded as 9.23%.
Regarding `N#CC1=C(Nc2ccccc2Cl)SC(c2ccncc2)NC1=O` (stereo unspecified), the Inhibition is given as -1.66%.
Turning to `CC(C)c1ccc(-c2nc3ccccc3s2)cc1`, the Inhibition was determined as 16.1%.
Consider `Nc1cc2c3c(cccc3c1)C(=O)N(CCN1CCCC1)C2=O`, for which the Inhibition was found to be 23.19%.
Turning to `O=C1NCN(CCO)CN1`, the Inhibition came out at 3.46%.
Still for that read-out and setting: next, `c1ccc(-c2cc3ccccc3[nH]2)cc1` [2-PHENYL-1H-INDOLE]: 0.91%; `FC(F)(F)c1nc2nc(Cl)c(Cl)nc2n1CCCN1CCOCC1`: 14.57%.
Consider `CCOC(=O)c1cc2c(OC)c(OC)ccc2c2ncc(C#N)c(O)c12`, for which the Inhibition is listed as 2.33%.
As to `NC(CC(=O)Nc1cc(C(F)(F)F)ccc1Cl)=NO`, the Inhibition was found to be 9.76%.
Turning to `CCOc1ccc(NC(=O)Nc2cc(C(C)C)ccc2C)cc1`, the Inhibition is on record as -18.22%.
Regarding `CN1CN(C)C(c2ccncc2)=C1c1ccncc1`, the Inhibition was 5.44%.
On to `N#Cc1nnn(-c2ccc(Cl)cc2)c1N`, for which the Inhibition is given as 17.83%.
Regarding `CCOC(=O)CSc1nc2nc(Cl)c(Cl)[nH]c-2n1`, the Inhibition is 22.58%.
Take `Cn1c(=O)c2c(nc(Cc3ccc(N)cc3)n2C)n(C)c1=O`: the Inhibition is on record as 12.3%.
As to `CCC(C)(C)c1ccc(Oc2cccc(C(=O)O)c2)cc1`, the Inhibition is -8.99%.
With `CNC(=O)Nc1ccc(S(N)(=O)=O)cc1`, the Inhibition is on record as -4.03%.
Consider `CCOC(=O)CCCN(c1[nH]c(C)c(C)c1C#N)S(=O)(=O)c1ccc(C)cc1`, for which the Inhibition was found to be 20.71%.
Still for that read-out and setting: the value for `COc1cc(Cl)c(CC(=O)c2c[nH]c3ccccc23)cc1OC` was -6.42%; that for `N#CC1=C(Nc2ccccc2Cl)SC(c2ccccc2O)NC1=O` (stereo unspecified) was 1.74%.

Another assay concerns Acinetobacter baumannii. Kind of assay: Antibacterial activity against Acinetobacter baumannii ATCC 19606 (CO-ADD:GN_034); MIC in CAMBH media using NBS plates, by Resazurin F(560/590). To be noted: Concentration 20 uM, ASSAY_TEST Inhibition of Bacterial Growth, detection method Resazurin, Fluorescence (ex560/em590), MEDIA CAMHB, plate type 384well, CORNING #3640, time 18 hr. The assay is classed as functional.
Take `O=C(Nc1cccc(Cl)c1)Nn1cnnc1`: the Inhibition came out at 8.62%.
Turning to `CN1CCC=C(C(=O)N2c3ccccc3Sc3ccc(Cl)cc32)C1.O=C(O)CCC(=O)O`, the Inhibition is -10%.
Same read-out and setting: next, `Nc1nc(O)c2nn(-c3ccccc3)nc2n1`: -13.43%.
`O=[N+]([O-])c1ccc(NN=C(c2ccccc2)c2ccccc2)nc1`: the Inhibition is recorded as -2.58%.
With `CC1(c2ccc3ccccc3c2)CCC(=O)O1` (stereo unspecified), the Inhibition is on record as -6.13%.
For the compound `CCCCNC(=O)Nc1ccccc1CC`, the Inhibition is given as 10.42%.
On to `Nc1ccc(C(=O)C(=O)c2ccc(N)cc2)cc1`, for which the Inhibition is on record as -4.51%.
For `COC(=O)Cc1[nH]c(Cl)nc1C(N)=O`, the Inhibition is -11.06%.
As for `CN(C)c1ccc(/C=C/C(=O)c2cc(Cl)ccc2O)cc1`, the Inhibition is listed as -19.64%.
With `N#CCc1cnc2ccccc2n1`, the Inhibition is -15.61%.
Consider `Cn1c(=O)c2nc(CNc3ccc(C(=O)O)cc3)[nH]c2n(C)c1=O`, for which the Inhibition turned out to be 2.67%.
On to `COc1cccc(-c2nnc(N)o2)c1`, for which the Inhibition is given as -10.93%.
For `O=C(c1cccnc1)N1CCN(c2ccccc2Cl)CC1`, the Inhibition was -13.63%.
`Cn1cnc([N+](=O)[O-])c1Sc1nc[nH]n1`: the Inhibition turned out to be 10.96%.
`CC(=O)Nc1nc(C)c(CCC2OCCO2)c(O)n1`: the Inhibition is reported as 12.66%.
The same measure, in the same setting: the value for `NC(=O)c1nnsc1-c1ccc(-c2snnc2C(N)=O)cc1` was 9.25%.
Consider `C[C@]12CC[C@H](O)CC1=CC[C@@H]1[C@@H]2CC[C@]2(C)c3n[nH]cc3C[C@@H]12`, for which the Inhibition came to 7.15%.
For the compound `Cc1ccccc1NC(=O)C(=O)Nc1ccccc1C`, the Inhibition is given as -12.42%.
Take `COc1ccn(C2CCCCO2)c(=O)n1` (stereo unspecified): the Inhibition is given as -10.23%.
With `Cn1c(=O)c2c(nc(N3CCOCC3)n2C)n(C)c1=O`, the Inhibition amounted to 6.55%.
Regarding `N#CC1=C(Nc2ccccc2Cl)SC(c2ccncc2)NC1=O` (stereo unspecified), the Inhibition was determined as 6.04%.
On the same count and under the same terms, the value for `CC(C)c1ccc(-c2nc3ccccc3s2)cc1` was 2.02%; that for `Nc1cc2c3c(cccc3c1)C(=O)N(CCN1CCCC1)C2=O` was 9.76%.
The same measure, in the same setting: the value for `O=C1NCN(CCO)CN1` was -3.91%; that for `c1ccc(-c2cc3ccccc3[nH]2)cc1` [2-PHENYL-1H-INDOLE] was -19.68%.
Consider `FC(F)(F)c1nc2nc(Cl)c(Cl)nc2n1CCCN1CCOCC1`, for which the Inhibition turned out to be 9.11%.
In the case of `CCOC(=O)c1cc2c(OC)c(OC)ccc2c2ncc(C#N)c(O)c12`, the Inhibition was determined as 4.98%.
With `NC(CC(=O)Nc1cc(C(F)(F)F)ccc1Cl)=NO`, the Inhibition was -1.74%.
Still for that read-out and setting: next, `CCOc1ccc(NC(=O)Nc2cc(C(C)C)ccc2C)cc1`: 0.23%.
`CN1CN(C)C(c2ccncc2)=C1c1ccncc1`: the Inhibition turned out to be 14.08%.
Still for that read-out and setting: the value for `N#Cc1nnn(-c2ccc(Cl)cc2)c1N` was 3.74%; that for `CCOC(=O)CSc1nc2nc(Cl)c(Cl)[nH]c-2n1` was 6.84%.
On to `Cn1c(=O)c2c(nc(Cc3ccc(N)cc3)n2C)n(C)c1=O`, for which the Inhibition is 8.51%.
Same read-out and setting: next, `CCC(C)(C)c1ccc(Oc2cccc(C(=O)O)c2)cc1`: 14.6%.
On to `CNC(=O)Nc1ccc(S(N)(=O)=O)cc1`, for which the Inhibition was 14.32%.
Turning to `CCOC(=O)CCCN(c1[nH]c(C)c(C)c1C#N)S(=O)(=O)c1ccc(C)cc1`, the Inhibition is given as -4.29%.
Turning to `COc1cc(Cl)c(CC(=O)c2c[nH]c3ccccc23)cc1OC`, the Inhibition was 2.77%.
In the case of `N#CC1=C(Nc2ccccc2Cl)SC(c2ccccc2O)NC1=O` (stereo unspecified), the Inhibition is recorded as -8.74%.
